Consider 14 compounds from PubChem BioAssay.

For orientation: inhibition means the drop in the measured response relative to a control, in per cent.

Assay [1] in a line: inhibitors of TNFa-induced NFkB p65 translocation, primary screen, imaging, HUVEC, MLSMR starter and 10KST1 sets (AID 438;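 active = inhibition above 20% together with a positive visual image hit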;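 also: compound added about 3h40 before a 20 min TNFalpha stimulation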;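 as to inhibition: signal is the nuclear over cytoplasmic p65 intensity ratio per well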). The conditions noted are these: HUVEC TNFa-induced p65 nuclear translocation; cell count: measured here: nuclei count (cytotoxicity indicator), at 2.08 µM; inhibition: at 2 µM, stronger effect = higher value, 0% TNFa-plus-vehicle, 100% no-TNFa wells.
Assay [2] can be described thus: reduction of polyQ htt aggregates in cells – imaging, exon1htt(103Q)mCFP cells, high-content imaging, primary screen (AID 483;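 active = visual image review flags a hit and inhibition of aggregation exceeds 20%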;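 also: compound exposure lasted 3 days before fixation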;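 as to nuclei count: percent of the per-plate median nuclei count of sample wells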). The following applies: exon1htt(103Q)mCFP cell line, aggregate imaging, at 2 µM; inhibition of aggregation: stronger effect = higher value; nuclei count: measured here: cell count, toxicity.
Assay [3] can be described thus: endothelial E-selectin expression blockers – imaging, HUVEC, immunofluorescence, MLSMR starter and 10KST1 sets, primary screen (AID 487;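 active = visually confirmed hit in the image check and inhibition above 20%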;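 as to inhibition: signal is fraction of cell area covered by stained E-selectin grains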;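 as to nuclei count: 100% = median nuclei count of all wells on the same plate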). The following applies: HUVEC TNFalpha-induced E-selectin immunofluorescence imaging, at 2 µM; inhibition: stronger effect = higher value; nuclei count: measured here: cell number, toxicity.
Assay [4] deals with Voltage-gated potassium channel subunit beta-2 (Rattus norvegicus) (UniProt P62483). Nature of the assay: inhibitors of rat Kvbeta2 reductase activity – biochemical, NADPH fluorescence, primary screen (AID 622;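 active = fluorescence slope higher than the sample average by over 3 SD, cut at about -0.22 in these data, passing the limit was not always enough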;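 also: slope of raw intensity against log time taken from 70 to 1610 s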). The following applies: recombinant KvBeta, 4-cyanobenzaldehyde reduction, at 10 µM, stronger effect = higher value.
Sequence of Voltage-gated potassium channel subunit beta-2 (Rattus norvegicus) (P62483 whole entry, looked up): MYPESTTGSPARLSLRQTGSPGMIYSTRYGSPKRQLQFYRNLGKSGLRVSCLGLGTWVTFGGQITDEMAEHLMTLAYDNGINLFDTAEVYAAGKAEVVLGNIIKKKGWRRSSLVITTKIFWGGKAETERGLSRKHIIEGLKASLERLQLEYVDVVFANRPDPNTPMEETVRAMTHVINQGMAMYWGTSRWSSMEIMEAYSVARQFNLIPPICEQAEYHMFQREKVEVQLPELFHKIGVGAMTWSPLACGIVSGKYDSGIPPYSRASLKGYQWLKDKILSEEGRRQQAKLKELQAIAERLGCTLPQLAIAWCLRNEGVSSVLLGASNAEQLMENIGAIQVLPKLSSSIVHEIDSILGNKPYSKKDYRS
Assay [5] has the same target. Nature of the assay: enhancers of rat Kvbeta2 NADPH turnover – biochemical, NADPH fluorescence, primary screen (AID 623;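 active = NADPH fluorescence slope more negative than the mean of all samples by about 3 SD, 99.7% confidence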;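 also: fluorescence intensity change per second fitted from 20 to 320 s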). The following applies: Recombinant KvBeta, NADPH fluorescence decrease slope, 10 min; at 10 µM; stronger effect = lower value.
The target of assay [6] is Alpha-2C adrenergic receptor (Homo sapiens) (UniProt P18825). The assay can be described thus: compounds altering alpha2C-coupled GIRK flux – cell-based, HEK293 alpha2C/GIRK1/2, thallium flux, primary screen (AID 624;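 active = fluorescence slope after compound addition differing from the mean of all screened samples at 99.7% confidence, in either direction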;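 also: slope of fluorescence ratio to pre-addition baseline per second over 15 to 24 s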). The conditions noted are these: thallium flux BTC fluorescence, at 10 µM, actives lie on both sides.
Sequence of Alpha-2C adrenergic receptor (Homo sapiens) (P18825 whole entry, looked up): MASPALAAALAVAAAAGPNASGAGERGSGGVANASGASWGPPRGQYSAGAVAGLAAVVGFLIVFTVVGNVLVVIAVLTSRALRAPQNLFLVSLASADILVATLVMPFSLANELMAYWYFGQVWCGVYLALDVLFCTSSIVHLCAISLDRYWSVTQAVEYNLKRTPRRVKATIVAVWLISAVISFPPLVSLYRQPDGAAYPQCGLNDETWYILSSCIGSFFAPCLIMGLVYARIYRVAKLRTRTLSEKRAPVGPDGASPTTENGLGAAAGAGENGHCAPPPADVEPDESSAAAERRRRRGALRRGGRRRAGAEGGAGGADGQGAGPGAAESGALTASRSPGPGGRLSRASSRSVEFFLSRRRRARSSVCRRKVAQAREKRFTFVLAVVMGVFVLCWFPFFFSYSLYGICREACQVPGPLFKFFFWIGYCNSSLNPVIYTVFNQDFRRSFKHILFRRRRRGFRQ
The nature of assay [7]: blockers of RIG-like receptor reporter activation – cell-based, Sendai virus stimulus, luciferase, 10K MLSCN set, TLR/RLR signaling modifier project, primary screen (AID 602276).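 Also: firefly luciferase from ISG56 promoter only with Renilla not read in this screen; 0% = Sendai virus plus DMSO and 100% = medium plus DMSO without virus.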 The conditions noted are these: HEK293 RL24 IRF3 luciferase reporter, at 10 µM, stronger effect = higher value.
Assay [8] can be described thus: TLR3 IRF3 reporter activation blockers – cell-based, poly I:C stimulus, luciferase, 10K MLSCN set, primary screen (AID 602277;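 active = inhibition of the reporter signal at or above 50%; inactive = inhibition below 50%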). The following applies: HEK293-TLR3 RL24 IRF3 luciferase reporter, at 10 µM, stronger effect = higher value. A general note: In a reporter assay the amount or activity of a reporter protein is the signal.

SMILES strings stand for the structures. Calls of active or inactive are those of the source.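 The calls were made as follows, unless noted: active = inhibition at or above 50% at 10 µM; inactive = inhibition below 50%.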

As for `CC1CC(C)CN(Cc2nc3c(c(=O)n(C)c(=O)n3C)n2Cc2ccccc2Cl)C1` (centres undefined), the cell count in assay [1] was 705. The inhibition in assay [1] is -16.8% (inactive); in assay [3] it was 37.7% (inactive); in assay [7], -10.4% (inactive); in assay [8] it was -1.1% (inactive). Moreover, in assay [2], the inhibition of aggregation was -2.3% (inactive). For the same compound, the nuclei count stood at 78% in assay [2] and 88% in assay [3]. Also, the fluorescence slope in assay [4] was -0.482 (inactive). The NADPH fluorescence slope in assay [5] was -4.6e-05 (inactive). Further, the slope in assay [6] was 0.00565 (inactive).

`Clc1ccc2c(c1)[C@H]1OCC[C@H]1[C@@H](c1ccco1)N2`: the cell count in assay [1] is 824. For the same compound, the inhibition was 5.5% (inactive) in assay [1], -101% (inactive) in assay [3], -42.9% (inactive) in assay [7] and -122% (inactive) in assay [8]. For the same compound, in assay [2], the inhibition of aggregation was -3.2% (inactive). The nuclei count was determined as 98.8% in assay [2] and 125% in assay [3]. In addition, the fluorescence slope in assay [4] was -0.572 (inactive). Besides, the NADPH fluorescence slope in assay [5] is -3.2e-05 (inactive). Moreover, the slope in assay [6] was 0.00552 (inactive).

With `C=CCSc1nc2sc(C)c(C)c2c(=O)[nH]1`, the cell count in assay [1] stood at 589. For the same compound, the inhibition in assay [1] was 1.4% (inactive); in assay [3], 3.2% (inactive); in assay [7], -11.3% (inactive); in assay [8] it was -3.55% (inactive). In addition, in assay [2], the inhibition of aggregation was 10.2% (inactive). The nuclei count in assay [2] was 111%; in assay [3], 107%. Moreover, the fluorescence slope in assay [4] was -0.563 (inactive). Also, the NADPH fluorescence slope in assay [5] is -9.3e-06 (inactive). Also, the slope in assay [6] is 0.00785 (inactive).

Turning to `Cc1ccc(-c2nc(=S)c3c(n2Cc2ccco2)CCCC3)cc1`, the cell count in assay [1] was 320. The inhibition in assay [1] was 1% (inactive); in assay [3], -22.3% (inactive); in assay [7], 16% (inactive); in assay [8], 27.9% (inactive). The inhibition of aggregation in assay [2] is -7.2% (inactive). Also, the nuclei count amounted to 77.9% in assay [2] and 85.5% in assay [3]. In assay [4], the fluorescence slope was -0.485 (inactive). Moreover, in assay [5], the NADPH fluorescence slope was -0.00017 (inactive). Besides, in assay [6], the slope was 0.00678 (inactive).

As to `Cc1c(NC(=O)C2CCCCN2S(=O)(=O)c2ccc(Cl)cc2)c(=O)n(-c2ccccc2)n1C` (centres undefined), in assay [1], the cell count is 699. Moreover, the inhibition in assay [1] was -4.2% (inactive); in assay [3], 2% (inactive); in assay [7], 9.42% (inactive); in assay [8], -3.63% (inactive). The inhibition of aggregation in assay [2] is -14.5% (inactive). Moreover, the nuclei count in assay [2] is 112%; in assay [3], 109%. The fluorescence slope in assay [4] was -0.604 (inactive). Further, the NADPH fluorescence slope in assay [5] was 1.8e-05 (inactive). For the same compound, the slope in assay [6] was 0.00694 (inactive).

Regarding `Cc1ccc(-c2nnc(N3CCN(C(=O)CN4C(=O)c5ccccc5C4=O)CC3)c3ccccc23)cc1`, the cell count in assay [1] came to 375. In addition, the inhibition in assay [1] was 10.2% (inactive); in assay [3], -158% (inactive); in assay [7], 8.25% (inactive); in assay [8], 12.9% (inactive). Further, in assay [2], the inhibition of aggregation is -15.9% (inactive). Moreover, the nuclei count in assay [2] came out at 109%; in assay [3] it was 133%. The fluorescence slope in assay [4] is -0.468 (inactive). Further, the NADPH fluorescence slope in assay [5] was -5.9e-05 (inactive). The slope in assay [6] was 0.00522 (inactive).

Take `CN1CCC(NC(=O)c2cccs2)CC1`: the cell count in assay [1] was determined as 575. Moreover, the inhibition in assay [1] is 8.5% (inactive); in assay [3], -16.6% (inactive); in assay [7], 8.43% (inactive); in assay [8] it was 33.8% (inactive). For the same compound, in assay [2], the inhibition of aggregation is -27.2% (inactive). Further, the nuclei count in assay [2] worked out at 88.6%; in assay [3] it was 112%. Further, the fluorescence slope in assay [4] was -0.547 (inactive). Further, the NADPH fluorescence slope in assay [5] was -5e-05 (inactive). Also, the slope in assay [6] is 0.00687 (inactive).

For the compound `CCN(c1ccc2c(c1)OCO2)S(=O)(=O)c1cc(Br)cc2c1N(C(=O)C1CC1)CC2`, the cell count in assay [1] worked out at 341. Besides, the inhibition is -14.4% (inactive) in assay [1], -9% (inactive) in assay [3], 11.9% (inactive) in assay [7] and 21.6% (inactive) in assay [8]. The inhibition of aggregation in assay [2] was 1.3% (inactive). Also, the nuclei count stood at 99.8% in assay [2] and 147% in assay [3]. Moreover, in assay [4], the fluorescence slope is -0.525 (inactive). Moreover, the NADPH fluorescence slope in assay [5] was -0.000116 (inactive). In addition, the slope in assay [6] was 0.00411 (inactive).

As for `Cc1nc2ccc(NC(=O)NCc3ccco3)cc2s1`, the cell count in assay [1] is 359. The inhibition in assay [1] is -2.2% (inactive); in assay [3], -15.3% (inactive); in assay [7], -22.3% (inactive); in assay [8] it was -83.4% (inactive). The inhibition of aggregation in assay [2] was 21.2% (inactive). Further, the nuclei count in assay [2] was 100%; in assay [3] it was 82.3%. Besides, the fluorescence slope in assay [4] was -0.338 (inactive). In addition, in assay [5], the NADPH fluorescence slope is 5e-06 (inactive). In addition, the slope in assay [6] is 0.00475 (inactive).

`Nc1cc(=O)[nH]c(SCC(=O)Nc2ccc(Br)cc2)n1`: in assay [1], the cell count stood at 825. Moreover, the inhibition in assay [1] is 8.2% (inactive); in assay [3], 18.9% (inactive); in assay [7], 1.99% (inactive); in assay [8], 4.12% (inactive). In assay [2], the inhibition of aggregation is -2.2% (inactive). In addition, the nuclei count in assay [2] is 108%; in assay [3] it was 128%. The fluorescence slope in assay [4] was -0.507 (inactive). Further, in assay [5], the NADPH fluorescence slope is 4.3e-05 (inactive). Besides, the slope in assay [6] was 0.00582 (inactive).

Turning to `O=C(O)CCn1[nH]c(=O)ccc1=O`, the cell count in assay [1] came out at 172. Moreover, the inhibition in assay [1] was 6.8% (inactive); in assay [3] it was -3% (inactive); in assay [7] it was 21.4% (inactive); in assay [8], 18% (inactive). For the same compound, in assay [2], the inhibition of aggregation is 37% (active). In addition, the nuclei count in assay [2] was 67.3%; in assay [3], 84.3%. Also, the fluorescence slope in assay [4] is -0.562 (inactive). Further, the NADPH fluorescence slope in assay [5] was 1.7e-06 (inactive). In assay [6], the slope is 0.0053 (inactive).

As to `Cc1c(C(=O)NCc2ccccn2)sc2nc(-c3ccc(F)cc3)cn12`, the cell count in assay [1] was determined as 482. The inhibition in assay [1] was -5.5% (inactive); in assay [3], 10.9% (inactive); in assay [7], 17.6% (inactive); in assay [8] it was -13.7% (inactive). Further, in assay [2], the inhibition of aggregation is -10% (inactive). Moreover, the nuclei count in assay [2] was 61.1%; in assay [3], 104%. Moreover, the fluorescence slope in assay [4] was -0.502 (inactive). For the same compound, the NADPH fluorescence slope in assay [5] was 1.3e-05 (inactive). In addition, the slope in assay [6] is 0.00621 (inactive).

Consider `N#Cc1ccccc1NC(=O)CSc1nnc(-c2ccccc2)n1-c1ccccc1`, for which the cell count in assay [1] came to 556. For the same compound, the inhibition in assay [1] is -25.3% (inactive); in assay [3], -1.6% (inactive); in assay [7], 1.9% (inactive); in assay [8], 24.8% (inactive). The inhibition of aggregation in assay [2] was -20.9% (inactive). Also, the nuclei count in assay [2] turned out to be 99.9%; in assay [3], 83.7%. For the same compound, the fluorescence slope in assay [4] was -0.603 (inactive). Moreover, the NADPH fluorescence slope in assay [5] was -1.9e-05 (inactive). Further, the slope in assay [6] is 0.00673 (inactive).

Turning to `Nc1nc(N2C(=O)C3CC=CCC3C2=O)nn1-c1ccccc1` (centres undefined), the cell count in assay [1] came out at 444. The inhibition in assay [1] is 20.1% (inactive); in assay [3], -23.5% (inactive); in assay [7], -8.69% (inactive); in assay [8], 23.3% (inactive). For the same compound, in assay [2], the inhibition of aggregation is -11.6% (inactive). Also, the nuclei count in assay [2] amounted to 109%; in assay [3] it was 132%. The fluorescence slope in assay [4] was -0.474 (inactive). For the same compound, in assay [5], the NADPH fluorescence slope is 2.4e-05 (inactive). In assay [6], the slope is 0.00364 (inactive).
